Bioassay records deposited in PubChem by National Center for Advancing Translational Sciences (NCATS).
HCMV antiviral = blocks human cytomegalovirus replication. HFF cells, HCMV-luciferase reporter, 72 h; active compounds read low. activity change, negative = inhibition, % at 57.5 µM. 410,000 compounds, 4.5% hits. AID 1259415; in the data active means activity change below about -60%; inconclusive means no clear call, values can overlap the other calls; inactive means above about -39%
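Screen run at 2 compound doses on HFFs infected with reporter HCMV, MOI 1 PFU/cell. Luciferase activity from cell lysates at 72 h post infection gave inhibition relative to buffer-only and Salinomycin wells.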
HCV inh = inhibitors of hepatitis C virus infection; Potency, µM (doses to about 41.8 µM), inactives show at the top dose activity change, negative = inhibition, most hits filed as inhibitors; AID 651820; Huh7.5.1 HCVcc-Cre infection, luciferase reporter, 44 h; 340,000 compounds, 3.4% hits; further: potency means the concentration at half of the fitted maximal effect
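Cells (1,000/well) were plated 4 h before compound, then infected with HCVcc-Cre virus (~0.5 moi). After 44 h further culture, infection was read as luciferase luminescence following a 15 min substrate incubation at room temperature.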
Pf growth 96h = P. falciparum growth inhibition at 96 hours. 320,000 compounds, 6.9% hits. P. falciparum luciferase reporter growth, 96 h. Potency, µM (titrated, usually from 28.7 µM), without a hit: at the highest dose activity change, negative = inhibition, actives largely listed as inhibitors; further: potency means the concentration at half of the fitted maximal effect
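Two parasite generations (96 h, 37 C, 5% CO2) of compound exposure in infected erythrocytes (0.05% parasitemia, 2% hematocrit). Luciferase-reporter P. falciparum; decreased luminescence indicates inhibited growth, aimed at apicoplast-acting delayed death.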
Pf growth 48h = P. falciparum growth inhibition at 48 hours (one generation) | P. falciparum luciferase growth in erythrocytes, 48 h | Potency, µM (series often up to 28.7 µM), without a hit: at the top dose activity change, negative = inhibition, hits mostly inhibitors | 310,000 compounds, 5.9% hits | AID 504832; further: potency means the concentration at half of the fitted maximal effect
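Cell-based growth assay: transgenic P. falciparum expressing firefly luciferase, cultured in red cells within RPMI 1640 containing 0.5% w/v Albumax, 24 mM bicarbonate and gentamycin. A drop in luciferase activity indicates inhibition.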
Starred values were filed as active, the others as inactive; ? = inconclusive; . = not tested or not shown; ! = a repeat was not active. Only some compounds are listed: those with a hit (about 13% of all), similar ones and a draw of the others. Unless noted, the call rests on the fitted dose curve; in most records, active means well fitted inhibition curve with a large enough effect; inconclusive means small, poorly fitted or top-dose-only effect, or another doubt; inactive means no such curve, though single readings can be large or run the other way. On the % scale 0 is the no-effect control and ±100 the full control effect.

SMILES	HCMV antiviral	HCV inh	Pf growth 96h	Pf growth 48h
Cc1cc(NC(=O)CCl)on1	-68*	?	?	10µM*
Cc1cccc(CN2C[C@]34CC[C@@H](C[C@@H]3S2(=O)=O)O4)c1	19	7.1µM*	-1%	16%
O=C(NC1=NCCS1)c1ccccc1F	76	7%	.	.
CCOC(=O)[C@@H]1CSCCS(=O)(=O)N1C(=O)[C@H](C)NC(=O)OC(C)(C)C	-4	.	.	.
COc1ccc(CC(=O)N(Cc2nc(-c3ccc(C)cc3)no2)C(C)C)cc1	-22	.	.	.
COc1ccc(N2CCN(C(=O)C3CCCN(c4ncnc5c4nc4n5CCCCC4)C3)CC2)cc1 (stereo unspecified)	-21	?	4%	12µM*
CCOc1cc(NC(=S)NCC2CCCO2)c(OCC)cc1NC(=O)c1cccc(F)c1 (stereo unspecified)	4	?	8%	?
Cc1nn(Cc2ccccc2Cl)c(C)c1NC(=O)c1nc2ncccn2n1	-63*	16%	26%	-18%
COc1ccc(-n2c(SCC(=O)O)nc3sc4c(c3c2=O)CCCC4)cc1	-12	5%	-4%	-4%
COC1C(=O)CCC2(CO2)C1(O)C1(C)OC1CC=C(C)C (stereo unspecified)	-76*	.	.	.
COc1ccc(-n2ncc3c2CC(C)(C)CC3NC(=O)c2cnc(C)cn2)cc1 (stereo unspecified)	-64*	-1%	?	0%
COc1cccc(-c2nc(C(N)=O)c3[nH]c(=O)n(-c4cccc(Cl)c4)c3n2)c1OC	?	-18%	?	15µM*
Fc1ccccc1-c1ccc(/C=N/Nc2nc3ccccc3[nH]2)o1	186	0%	0.93µM*	?
CCCCN(C(=O)CSc1nnc(-c2ccc(Cl)cc2)o1)c1c(N)n(CC(C)C)c(=O)[nH]c1=O	41	-12%	?	13µM*
Cn1cc(-c2cc3n(n2)CCC(=O)N3CC(=O)O)c2ccccc21	-15	.	.	.
O=C(c1ccc(S(=O)(=O)N2CCCC2)cc1)N(c1ccc(F)cc1)C1C=CS(=O)(=O)C1 (stereo unspecified)	-69*	10%	63%	2%
CC(C(=O)NC1CCCC1)N1CCN(S(=O)(=O)c2ccc(C(C)(C)C)cc2)CC1 (stereo unspecified)	-17	11%	1.5µM*	1.5µM*
COc1ccc(CCNC(=O)Cn2cnc3scc(-c4ccccc4)c3c2=O)cc1OC	-102*	-19%	?	-29%
COc1ccc(CNc2oc(/C=C/c3cc(OC)c(OC)c(OC)c3)nc2C#N)cc1	187	.	.	.
COC(=O)c1ccc(OC)c(Cn2c(=O)n(-c3cccc(Cl)c3)c(=O)c3c4c(sc32)CN(C(C)=O)CC4)c1	-27	.	.	.
O=C(NC1CCCC1)C(c1ccncc1)N(Cc1ccccc1)C(=O)c1ccc(-c2ccccc2)[nH]1 (stereo unspecified)	-12	?	?	?
O=C1CC(c2nc(-c3ccccc3)no2)CN1c1ccc2c(c1)OCCO2 (stereo unspecified)	-2	.	.	.
CCOc1ccc(C(c2c(O)cc(C)n(CCOC)c2=O)N2CCC(C)CC2)cc1 (stereo unspecified)	12	.	.	.
CCCn1c(SCC(=O)N2CCc3ccccc32)nnc1-c1ccco1	-18	1%	?	?
CCOCCCNc1nc2c(S(=O)(=O)c3ccc(CC)cc3)nnn2c2ccc(Cl)cc12	2	.	.	.
SMILES	HCMV antiviral	HCV inh	Pf growth 96h	Pf growth 48h
O=C1NCCN1CCNS(=O)(=O)c1ccc(F)c(Cl)c1	-28	13%	35%	10%
Cc1ccc(OCc2ccc(C(=O)NCc3cccnc3)cc2)cc1C	-72*	?	21%	-1%
Cc1ccc(NC(=S)NCC2CCCO2)cc1C (stereo unspecified)	-9	-14%	19%	11%
Cc1c(Cl)cccc1NC(=O)CSc1nc(=O)[nH]c2c1CCCC2	10	.	.	.
COc1cc(N[C@@H](C)CCCN)c2ncccc2c1	.	.	0.57µM*	0.81µM*
O=C(NCC1CCCO1)c1cccc(Oc2ccc([N+](=O)[O-])cc2)c1 (stereo unspecified)	-88*	?	?	0%
O=C(c1ccco1)N1CCc2[nH]nc(-c3ccc(Cl)cc3)c2C1	-19	11µM*	?	2%
COc1cc(/C=C2/S/C(=N/S(=O)(=O)Cc3ccccc3)NC2=O)c([N+](=O)[O-])cc1OC	?	-13%	?	?
O=C1C(=O)c2ccc(-c3ccccc3)cc2-c2ccccc21	-99*	4.5µM*	3.7µM*	10µM*
COCC(=O)N/N=C/c1ccc(Sc2nc3ccccc3s2)o1	-17	-17%	?	-5%
COC(=O)[C@]12CCCCC=C1N(CCC1=CCCCC1)C(=O)[C@H](CC(=O)N1CCN(C(=O)c3ccco3)CC1)C2	-17	.	.	.
O=C1NC2CCc3nc4ccccc4c(=O)n3C2=Nc2ccccc21 (stereo unspecified)	6	?	12µM*	28%
CS(=O)(=O)N(Cc1ccccc1)c1ccc(C(=O)Nc2cccc(Cl)c2)cc1	-12	.	.	.
COC(=O)c1cc(-c2ccc(S(=O)(=O)N3CCCCC3)cc2)c(C(F)(F)F)s1	-23	-16%	?	12µM*
O=C(Oc1cccc(Nc2ncnc3ccccc23)c1)c1cccnc1	1	3%	19%	?
Cc1ccc(NC(=O)Cn2c(=O)ccc3cc(S(=O)(=O)N4CCC(C)CC4)ccc32)cc1Cl	-16	.	.	.
CC1CCN(C(=S)SCc2nc(N)nc(Nc3ccccc3)n2)CC1	20	-9%	-26%	-24%
CCCCn1c(=O)c2oc3ccccc3c2n(CC(=O)Nc2cccc(Cl)c2)c1=O	-39	.	.	.
COc1cccc(NC(=O)c2ccc(-c3nc(COc4ccc(C)cc4)c(C)o3)cc2)c1	17	.	.	.
